Test results published in article PMC7819943, “Rice protein-binding microarrays: a tool to detect cis-acting elements near promoter regions in rice”.
The full ranking holds about 68,000 sequences; the median of “fluorescence intensity (a.u.)” is about 9,100, and the highest 2% start at about 16,000. The sample as a whole holds a higher share of the highest values than the screen did.

target: OsWRKY34 (Oryza sativa, UniProt Q0JBA9 1-250); assay: protein-binding microarray (RPBM); PBS, 2% BSA, 51.3 ng/ul salmon testes DNA, 50 uM zinc acetate, 200 nM TF, 25 C, 1 h; high values mean tight binding; conditions: protein: recombinant; tags: N-terminal polyhistidine and DsRed monomer fusion (pET32a); label: CyDye5-dUTP incorporated in the synthesized complementary strand; 3' TTTTT single-stranded linker to array surface; dsDNA, one strand shown
Procedure, shortened: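 In PBS with 2% BSA, salmon testes DNA and 50 µM zinc acetate, 200 nM protein was incubated on a custom Agilent array at 25 °C for 1 h and then washed off. The array had been made double-stranded by primer extension with Cy5-dUTP and blocked with 2% BSA. The proteins were transcription factors fused N-terminally to polyhistidine and DsRed, expressed in E. coli BL21-CodonPlus and purified on Ni–NTA. The binding signal is per-feature fluorescence intensity (arbitrary units) from an Axon 4000B scanner.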

Sequence of OsWRKY34 (Q0JBA9 entry or part of it): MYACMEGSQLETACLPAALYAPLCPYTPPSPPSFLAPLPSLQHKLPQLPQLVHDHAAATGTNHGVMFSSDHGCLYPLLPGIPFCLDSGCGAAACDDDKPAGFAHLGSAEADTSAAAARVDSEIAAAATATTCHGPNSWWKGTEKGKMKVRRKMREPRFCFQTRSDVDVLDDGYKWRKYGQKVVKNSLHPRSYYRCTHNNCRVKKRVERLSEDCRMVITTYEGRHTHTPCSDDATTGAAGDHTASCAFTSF

Row | Sequence | binding signal
1 | GTTGTCATTGTCGCGTCGTCACCTCTGATTGCGTCATTCCCGGAGTCACCTAGTGCAG | 16500 fluorescence intensity (a.u.)
2 | GAGGAAACATCTATCCCGGTCAAAGCCTGAGCATGTACACCGGAGTCACCTAGTGCAG | 8210 fluorescence intensity (a.u.)
3 | CAGTAATTGTCACTATCTTATTACACATTATTCTGTCCAGCGGAGTCACCTAGTGCAG | 8060 fluorescence intensity (a.u.)
4 | GCTGCTGCTGCCGCCCGGCCGCCACCCGTGACCCGCGCCACGGAGTCACCTAGTGCAG | 8860 fluorescence intensity (a.u.)
5 | AGGTGGAGGCGCCGGTGTGGGTGGTGGAGCGGGAGGAGGTCGGAGTCACCTAGTGCAG | 8610 fluorescence intensity (a.u.)
6 | GGGGCTGTTTGGTTTCCAGGGACTTATTCCAAGTCCCTGTCGGAGTCACCTAGTGCAG | 9750 fluorescence intensity (a.u.)
7 | TTTCATTTTTTTTTACCACCTCACCTTCTGTGTTTCTTTTCGGAGTCACCTAGTGCAG | 9040 fluorescence intensity (a.u.)
8 | GGGTTTGGGGTTGCGATTGGGATTGGTAGGGAGGCTGATGCGGAGTCACCTAGTGCAG | 8280 fluorescence intensity (a.u.)
9 | AGTAGAGTATTTTTTTTTCTTTTTTGATTGATGGTGATAACGGAGTCACCTAGTGCAG | 8320 fluorescence intensity (a.u.)
10 | CTGTTCCATTTCTCCTTGTTGCATCAGTAACTCCAAACCACGGAGTCACCTAGTGCAG | 12200 fluorescence intensity (a.u.)
11 | GATGAGTGGTGATTGGTGAAGATATCTGGTGGTTTTGGGACGGAGTCACCTAGTGCAG | 8630 fluorescence intensity (a.u.)
12 | CTATTCTTGTGTTTTTTTCTATGTTTAATCCTATGTTTTACGGAGTCACCTAGTGCAG | 16600 fluorescence intensity (a.u.)
13 | TTTGGGGTTCAGCGGGCATTTGTTTTGATTGTTTCTTATTCGGAGTCACCTAGTGCAG | 23400 fluorescence intensity (a.u.)
14 | GGGAGAGGGGTGTGGGGCGGAGAGGGAGAGGGAGATGGGACGGAGTCACCTAGTGCAG | 9680 fluorescence intensity (a.u.)
15 | GCCTTCATCATATTCCCAGCTGGTAACTCTATCCATTGACCGGAGTCACCTAGTGCAG | 16400 fluorescence intensity (a.u.)
16 | GGGAGGGAGCCAGAGCGGCGGGCGTGGGGTTGGAGGAGGGCGGAGTCACCTAGTGCAG | 9900 fluorescence intensity (a.u.)
17 | AAACACCAGCGCGGCCCTCGCCCTCGCCGTCGCCATTTCCCGGAGTCACCTAGTGCAG | 8520 fluorescence intensity (a.u.)
18 | GGATTTCCTGGGCGGGCGGGGCGCGGATAAGGGGTGTGTGCGGAGTCACCTAGTGCAG | 17000 fluorescence intensity (a.u.)
19 | CATTACCGCCACCTTCGATGCCGCCGCCTGCCGCTACCCGCGGAGTCACCTAGTGCAG | 8580 fluorescence intensity (a.u.)
20 | GGTGGGTTGGGCCGTGATTTGTATGGACTTTATTTGTAAGCGGAGTCACCTAGTGCAG | 19000 fluorescence intensity (a.u.)
21 | GGATTTTGACTTTTTACTTGCACTGTTTGACTATTCGTCTCGGAGTCACCTAGTGCAG | 18600 fluorescence intensity (a.u.)

Row | Sequence | binding signal
22 | TGGTTTGGTTACTGGTTTAGTGCTTGAATTAATGTGGCACCGGAGTCACCTAGTGCAG | 18400 fluorescence intensity (a.u.)
23 | GCGCTTCTGACCACCACGTGCATTTCCATTTCCCGCTGCACGGAGTCACCTAGTGCAG | 12700 fluorescence intensity (a.u.)
24 | TGTGGGACAGGATGGTCACTAATTTCCGGTTTTGGTTTTACGGAGTCACCTAGTGCAG | 8480 fluorescence intensity (a.u.)
25 | CAAAAACACTCCACATATTTTTCCTTTTAGTTACGTAATTCGGAGTCACCTAGTGCAG | 9500 fluorescence intensity (a.u.)
26 | ATTCCTTGTTGGTAACTGTACCCAGGGGCGGGTCCAACGTCGGAGTCACCTAGTGCAG | 8270 fluorescence intensity (a.u.)
27 | CACCCTCTCCCGTGTTCCACCCCGCCCGCGAATCATATCCCGGAGTCACCTAGTGCAG | 9340 fluorescence intensity (a.u.)
28 | ACGGCGAGACGGTTTGCGGCGGCGGCGGTGGGGTTGGGATCGGAGTCACCTAGTGCAG | 10600 fluorescence intensity (a.u.)
29 | AAACCTCGCATGCCAATAGTTGGGAACGCCGGGGCGGGGTCGGAGTCACCTAGTGCAG | 9340 fluorescence intensity (a.u.)
30 | GTTTGAGGGTTTTTTGTTGGTTTAGAATCATCTTTTTCTTCGGAGTCACCTAGTGCAG | 9210 fluorescence intensity (a.u.)
31 | ATTCTCAAATACCACTCGGGCCCACATGTCAGCCTTACTCCGGAGTCACCTAGTGCAG | 8200 fluorescence intensity (a.u.)
32 | ATAAATTATTAGTACTATTCCATATACTACATTTTCTTCTCGGAGTCACCTAGTGCAG | 8440 fluorescence intensity (a.u.)
33 | ATGGTGGTTCTAATTCTGTTGGTTGACTGCTCTCTGAAATCGGAGTCACCTAGTGCAG | 13300 fluorescence intensity (a.u.)
34 | AATGTTTGACACCGTTGACTTTTTAGTACGTGTTTGTCCACGGAGTCACCTAGTGCAG | 30200 fluorescence intensity (a.u.)
35 | GCCTGGCGCGCCTCTCCTGCTCTGTTGGACCGCCGCGCCCCGGAGTCACCTAGTGCAG | 12000 fluorescence intensity (a.u.)
36 | GGGAGCGGCGGAGGAGGAGGGCGCGGCGGCGGTGGGGTGGCGGAGTCACCTAGTGCAG | 18100 fluorescence intensity (a.u.)
37 | TGATCGCTCGCCGCCGCGGCCGCTCTCCCGCCGGCGCCGCCGGAGTCACCTAGTGCAG | 9560 fluorescence intensity (a.u.)
38 | CCCACGCAGATCTCCGCTTTTTCCCGGCGGCAACCACGCCCGGAGTCACCTAGTGCAG | 10200 fluorescence intensity (a.u.)
39 | GAGATGGATGTGTGGTGATGGCCTAGGATGTGGGATGGATCGGAGTCACCTAGTGCAG | 8160 fluorescence intensity (a.u.)
40 | TGTGGATGGCGGGGCGAGGCGGAATGGGGCGAATGCGGCGCGGAGTCACCTAGTGCAG | 8240 fluorescence intensity (a.u.)
41 | TGTGGTGCGTGCCGCGTGCGGGAGGGCAGGGTGAGGTGAGCGGAGTCACCTAGTGCAG | 8810 fluorescence intensity (a.u.)
42 | AAATTAAATTTAAAAATTTAAATTTTGACTTTTTCTTGACCGGAGTCACCTAGTGCAG | 8250 fluorescence intensity (a.u.)
